Results published in PubChem BioAssay (NCATS).
Results filed as inconclusive are left out. Activity calls are given as the source filed them. The call rests on the fitted dose curve; in most records, active means well fitted curve in the direction sought with a large enough effect; inconclusive means small, poorly fitted or top-dose-only effect, or another doubt; inactive means no such curve, though single readings can be large; an effect the other way counts as inactive or inconclusive.

What was measured:
[1] = target: Rap guanine nucleotide exchange factor 3 (Homo sapiens) (UniProt O95398); assay: Confirmatory qHTS for antagonist of cAMP-regulated guanine nucleotide exchange factor 3 (EPAC1) (AID 1645880); conditions: EPAC1 Rap1B-BODIPY-GDP exchange, fluorescence; activity, negative = inhibition: at 115 µM (top of the series); further: nearly all actives have a fitted effect of over 55% in size; further: potency means the concentration at half of the fitted maximal effect;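 on activity, negative = inhibition: plate controls were DMSO only for no effect and full effect of the ATA control for full effect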
Sequence of Rap guanine nucleotide exchange factor 3 (Homo sapiens) (O95398 whole entry, looked up): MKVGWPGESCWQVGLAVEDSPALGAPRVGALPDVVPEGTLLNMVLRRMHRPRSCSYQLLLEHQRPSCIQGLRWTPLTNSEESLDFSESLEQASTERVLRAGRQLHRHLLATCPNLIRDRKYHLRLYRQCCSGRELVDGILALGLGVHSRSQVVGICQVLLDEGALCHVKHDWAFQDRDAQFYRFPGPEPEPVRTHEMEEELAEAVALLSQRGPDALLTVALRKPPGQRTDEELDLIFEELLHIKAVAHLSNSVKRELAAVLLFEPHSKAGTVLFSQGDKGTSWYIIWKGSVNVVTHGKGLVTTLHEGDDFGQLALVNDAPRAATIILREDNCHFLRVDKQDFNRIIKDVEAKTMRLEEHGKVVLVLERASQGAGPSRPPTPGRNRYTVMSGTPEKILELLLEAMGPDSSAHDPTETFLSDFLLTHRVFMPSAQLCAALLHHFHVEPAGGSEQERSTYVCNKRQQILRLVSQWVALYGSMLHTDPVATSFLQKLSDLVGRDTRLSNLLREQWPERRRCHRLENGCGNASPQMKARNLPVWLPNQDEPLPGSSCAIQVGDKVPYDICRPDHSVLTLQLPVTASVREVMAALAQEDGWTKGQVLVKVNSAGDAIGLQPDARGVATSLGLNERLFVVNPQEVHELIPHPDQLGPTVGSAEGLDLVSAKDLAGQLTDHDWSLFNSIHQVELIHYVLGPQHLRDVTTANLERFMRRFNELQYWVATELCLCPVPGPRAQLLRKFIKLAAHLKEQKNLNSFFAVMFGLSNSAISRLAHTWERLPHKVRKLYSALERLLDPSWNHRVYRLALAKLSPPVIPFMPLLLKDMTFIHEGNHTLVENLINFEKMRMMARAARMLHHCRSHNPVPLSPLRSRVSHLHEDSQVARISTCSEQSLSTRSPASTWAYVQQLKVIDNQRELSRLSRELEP
In short: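 Nucleotide exchange uses 100 nM EPAC1, 250 nM RAP1B-BODIPY-GDP and 50 uM GDP, with compounds in a concentration-titration series. After 5 min at room temperature, fluorescence (480 nm ex/540 nm em) is read every 5 min for 30 min. Data are normalized to control ATA and DMSO.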

[2] = target: Rap guanine nucleotide exchange factor 3 (Homo sapiens) (UniProt O95398); assay: Confirmatory qHTS for agonist of cAMP-regulated guanine nucleotide exchange factor 3 (EPAC1) (AID 1645881);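 further: EPAC1 catalysed release of BODIPY-GDP from Rap1B seen as fluorescence loss; 100% = effect of cAMP agonist control; nearly all actives have a fitted effect of over 75% in size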
[3] = target: Rap guanine nucleotide exchange factor 3 (Homo sapiens) (UniProt O95398); assay: Counterscreen qHTS for agonist of cAMP-regulated guanine nucleotide exchange factor 3 (EPAC1) (AID 1645889); further: nearly all actives have a fitted effect of over 40% in size; further: potency means the concentration at half of the fitted maximal effect; on activation: % of control where 0% means no effect
In short: (§1)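 Rap1B-BODIPY-GDP 250 nM + GDP 50 uM; cpds 7-pt, final 9.74 nM–152 uM (activator mode) or from 7.32 nM upwards (inhibitor mode); RT; FI 480/540 nm at 5 and 30 min, then ± cAMP, reread.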

[4] = target: Rap guanine nucleotide exchange factor 4 (Homo sapiens) (UniProt Q8WZA2); assay: Confirmatory qHTS for agonist of cAMP-regulated guanine nucleotide exchange factor 4 (EPAC2) (AID 1645884);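 further: nucleotide exchange releases bodipy-GDP from Rap1 and this lowers its fluorescence; nearly all actives have a fitted effect of over 65% in size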; further: potency means the concentration at half of the fitted maximal effect; on activation: on the % scale 0 is the no-effect control and ±100 the full control effect
Sequence of Rap guanine nucleotide exchange factor 4 (Homo sapiens) (Q8WZA2 whole entry, looked up): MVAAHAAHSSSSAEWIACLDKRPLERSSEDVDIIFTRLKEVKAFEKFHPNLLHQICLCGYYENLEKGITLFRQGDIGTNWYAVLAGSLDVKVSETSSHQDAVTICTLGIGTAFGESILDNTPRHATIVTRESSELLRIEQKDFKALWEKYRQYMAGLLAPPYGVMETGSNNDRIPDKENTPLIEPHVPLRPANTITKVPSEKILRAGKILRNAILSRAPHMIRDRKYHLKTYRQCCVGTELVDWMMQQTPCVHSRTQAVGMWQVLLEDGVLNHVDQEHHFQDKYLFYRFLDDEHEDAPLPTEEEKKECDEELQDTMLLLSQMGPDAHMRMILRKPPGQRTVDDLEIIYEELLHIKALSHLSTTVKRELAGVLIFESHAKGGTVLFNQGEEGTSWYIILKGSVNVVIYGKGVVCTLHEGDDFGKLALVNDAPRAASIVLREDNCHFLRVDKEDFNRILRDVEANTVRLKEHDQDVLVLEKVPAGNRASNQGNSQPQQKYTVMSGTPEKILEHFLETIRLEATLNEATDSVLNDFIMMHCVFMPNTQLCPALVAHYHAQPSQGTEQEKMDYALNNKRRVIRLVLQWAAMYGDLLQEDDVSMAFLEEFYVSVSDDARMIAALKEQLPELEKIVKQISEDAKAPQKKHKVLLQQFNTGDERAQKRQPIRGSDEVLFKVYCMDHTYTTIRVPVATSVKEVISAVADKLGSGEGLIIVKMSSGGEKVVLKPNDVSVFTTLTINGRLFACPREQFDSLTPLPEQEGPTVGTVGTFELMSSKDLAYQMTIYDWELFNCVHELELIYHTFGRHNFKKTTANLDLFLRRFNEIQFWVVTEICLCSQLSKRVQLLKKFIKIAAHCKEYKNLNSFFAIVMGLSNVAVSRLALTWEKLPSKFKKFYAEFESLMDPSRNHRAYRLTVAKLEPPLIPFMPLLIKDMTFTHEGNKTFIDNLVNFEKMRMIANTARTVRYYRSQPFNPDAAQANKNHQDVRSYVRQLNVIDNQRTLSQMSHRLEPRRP

[5] = target: Rap guanine nucleotide exchange factor 4 (Homo sapiens) (UniProt Q8WZA2); assay: Confirmatory qHTS for antagonist of cAMP-regulated guanine nucleotide exchange factor 4 (EPAC2) (AID 1645885); further: nearly all actives have a fitted effect of over 25% in size; further: potency means the concentration at half of the fitted maximal effect; on activity change, negative = inhibition: on the % scale 0 is the no-effect control and ±100 the full control effect
[6] = target: Rap guanine nucleotide exchange factor 3 (Homo sapiens) (UniProt O95398); assay: Counterscreen qHTS for antagonist of cAMP-regulated guanine nucleotide exchange factor 3 (EPAC1) (AID 1645888);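 further: fluorescence loss as bound BODIPY-GDP is released from Rap1B; % of control where 0% means no effect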
In short: as §1

CCOC(=O)C1Oc2ccccc2C(c2ccc(C)cc2)=C1C(=O)OC (stereo not drawn)
inactive: Potency [1] | Potency [2] | Potency [3]

COC(=O)c1cc(C(=O)c2ccc(Cl)cc2)n2c(=O)/c(=C\N(C)C)sc12
active: Potency [4] 100 µM
inactive: Potency [1] | Potency [5]

Cc1cccc(NCc2cccc3ccccc23)n1
inactive: Potency [1] | activation [4] 4.47% [at 17.1 µM, percent relative to cAMP agonist control] | Potency [5] | activity change, negative = inhibition [6] -11.4% [at 30.8 µM]

COC(=O)C1=CN(C(C)c2ccccc2)C=C(C(=O)OC)C1c1cc(OC)c(OC)c(OC)c1 (stereo not drawn)
active: Potency [5] 26.9 µM
inactive: Potency [1] | Potency [4] | Potency [6]

CCOc1ccc(CCN2C(=O)C(=O)N([C@@H](CC(C)C)CN3CCC[C@@H]3CN3C(=O)C(=O)NC[C@@H]3Cc3ccccc3)C[C@@H]2CC(C)C)cc1
active: Potency [5] 0.0953 µM
inactive: Potency [1] | Potency [4] | Potency [6]

O=C(NCc1ccco1)c1ccc(Cn2c(=S)[nH]c3ccccc3c2=O)cc1
inactive: Potency [1] | Potency [4] | Potency [6]
active: Potency [5] 0.953 µM

Cc1cccc(-c2nc3nc(C)cc(NCc4ccccc4Cl)n3n2)c1
inactive: Potency [1] | Potency [4] | Potency [5] | Potency [6]

Cn1c(=O)c(C#N)c(-c2ccc(F)cc2)c2cc(C(=O)c3cc(Cl)cc(Cl)c3O)cnc21
inactive: Potency [1] | Potency [4]

COC(=O)c1ccccc1C(=O)c1cccc2ccccc12
inactive: Potency [1] | Potency [4] | Potency [5] | Potency [6]

CCN(C(=O)CN1CCN(c2ccccc2O)CC1)c1c(N)n(Cc2ccccc2)c(=O)[nH]c1=O
inactive: Potency [1] | Potency [4] | Potency [5] | Potency [6]

CC1CCN(c2ccc3c(c2)S(=O)(=O)c2cccc(C(=O)NCc4cccc(F)c4)c2C3=O)CC1
active: Potency [4] 112 µM
inactive: Potency [1] | Potency [5] | Potency [6]

COc1ccc(OC)c(/C=C/c2nc3ccccc3[nH]c2=O)c1
active: Potency [4] 100 µM | Potency [5] 75.7 µM
inactive: Potency [1] | Potency [6]

COc1ccc(OC)c(/C=C2\SC(=S)N(Cc3cccnc3)C2=O)c1
inactive: Potency [1] | activation [4] 3.3% [at 17.1 µM, percent relative to cAMP agonist control] | Potency [5] | activity change, negative = inhibition [6] -3.11% [at 30.8 µM]

O=C(CSc1nc2ccccc2o1)NCc1ccc2c(c1)OCO2
inactive: Potency [1] | Potency [4]

CCOc1cc(/C=N/NC(=O)c2ccc(-c3csc(Nc4ccc(C)cc4)n3)cc2)ccc1OCC(=O)O
active: Potency [1] 23.9 µM
inactive: Potency [4] | Potency [5] | Potency [6]

CN(C)c1ccc(/C=C(\C#N)C(=O)c2ccccc2)cc1
inactive: Potency [1] | activation [4] 17.4% [at 17.1 µM, percent relative to cAMP agonist control] | Potency [5] | activity change, negative = inhibition [6] 15.5% [at 30.8 µM]

COc1ccc(OC)c(/C=C/c2nc3ccccc3nc2C)c1
active: Potency [4] 79.3 µM
inactive: Potency [1] | Potency [5]

COC(=O)c1ccc2nc(-c3ccc(F)cc3)c(Cc3ccccc3)n2c1
inactive: Potency [1] | Potency [2] | activation [3] 19.8% [at 30.8 µM]

COc1cccc(-n2c(SCC(=O)Nc3ccc(F)cc3F)nc3c([nH]c4ccccc43)c2=O)c1
inactive: Potency [1] | Potency [4] | Potency [5] | Potency [6]

CCOC(=O)N1CCc2c(sc3c2c(=O)n(-c2ccc(F)cc2)c(=O)n3CC(=O)c2ccc(Cl)cc2)C1
inactive: Potency [1] | Potency [4] | Potency [5] | Potency [6]

CCc1ccc(NC(=O)/C(C#N)=C/c2cc3ccc(C)cc3nc2N2CCOCC2)cc1
inactive: Potency [1] | activation [4] 0% [at 17.1 µM, percent relative to cAMP agonist control] | Potency [5] | activity change, negative = inhibition [6] -18.1% [at 30.8 µM]

Cc1ccc(Nc2cc(C)nc3c(C)ccc([N+](=O)[O-])c23)cc1
inactive: Potency [1] | activation [4] 6.25% [at 17.1 µM, percent relative to cAMP agonist control] | Potency [5] | activity change, negative = inhibition [6] 4.53% [at 30.8 µM]

CCOc1ccc(NC(=O)/C(C#N)=C/c2ccc(N3CCCC3)c(C)c2)cc1
inactive: Potency [1] | activation [4] 3.1% [at 17.1 µM, percent relative to cAMP agonist control] | Potency [5] | activity change, negative = inhibition [6] 15.4% [at 30.8 µM]

CC(OC(=O)/C(C#N)=C/c1ccc(N(C)C)cc1)C(=O)N(C)Cc1ccccc1 (stereo not drawn)
inactive: Potency [1] | activation [4] 3.68% [at 17.1 µM, percent relative to cAMP agonist control] | Potency [5] | activity change, negative = inhibition [6] -0.358% [at 30.8 µM]

O=C1CCC2CN3CCc4c([nH]c5ccccc45)C3CC2C1 (stereo not drawn)
inactive: Potency [1] | activation [4] -5.59% [at 17.1 µM, percent relative to cAMP agonist control] | Potency [5] | activity change, negative = inhibition [6] 2.15% [at 30.8 µM]

Cc1ccc2nc(/C(C#N)=C\c3ccc(N4CCOCC4)o3)[nH]c2c1
inactive: Potency [1] | activation [4] 11.1% [at 17.1 µM, percent relative to cAMP agonist control] | Potency [5] | activity change, negative = inhibition [6] 15.8% [at 30.8 µM]

CCOc1ccc2c(ccc(/C=C/c3cc(C)c4cccnc4c3O)[n+]2C)c1
active: Potency [1] 60.1 µM | Potency [4] 70.8 µM | Potency [5] 42.6 µM

CC(C)(C)C1CCc2c(sc(NC(=O)CCC(=O)O)c2C(=O)Nc2ccccc2C(F)(F)F)C1 (stereo not drawn)
inactive: Potency [4] | Potency [5]
active: Potency [1] 42.6 µM

COc1cc2c(c(OC)c1OC)C(c1ccc(C)cc1)CC(=O)O2 (stereo not drawn)
inactive: Potency [1] | activation [4] 3.46% [at 17.1 µM, percent relative to cAMP agonist control] | Potency [5] | activity change, negative = inhibition [6] 6.91% [at 30.8 µM]

CCN1CCN(Cc2c(O)ccc3c2O/C(=C\C=C\c2ccccc2OC)C3=O)CC1
inactive: Potency [1] | activation [4] 5.66% [at 17.1 µM, percent relative to cAMP agonist control] | Potency [5]

CN1CCc2c(sc(NC(=O)CSc3ccccc3)c2-c2nc3ccccc3s2)C1
inactive: Potency [1] | Potency [4] | Potency [5] | Potency [6]

CN(C)c1ccc(/C=C/C(=O)c2cccc(Br)c2)cc1
inactive: Potency [1] | activation [4] -16% [at 17.1 µM, percent relative to cAMP agonist control] | Potency [5] | activity change, negative = inhibition [6] 21.2% [at 30.8 µM]

COc1ccc(N=Cc2c(O)ccc3ccccc23)cc1
inactive: Potency [1] | activation [4] 6.9% [at 17.1 µM, percent relative to cAMP agonist control] | Potency [5] | activity change, negative = inhibition [6] 17.7% [at 30.8 µM]

C=CCSc1nc2ccccc2c(=O)n1Cc1ccccc1
inactive: Potency [1] | Potency [2] | activation [3] 7.4% [at 30.8 µM]

CCOc1cc(/C=C2\CCCc3c2nc2ccccc2c3C(=O)O)ccc1OC
active: Potency [4] 112 µM | Potency [3] 100 µM
inactive: Potency [1] | Potency [5] | Potency [6]

NC(=O)c1c(NC(=O)c2ccccc2)sc2c1CCN(Cc1ccccc1)C2
active: Potency [4] 112 µM | Potency [5] 84.9 µM | Potency [3] 39.8 µM
inactive: Potency [1] | Potency [6]

COc1ccc(CN(C)C(=O)CC(c2ccccc2)c2ccccc2)cc1
inactive: Potency [1] | Potency [4] | Potency [5] | Potency [6] | Potency [3]

CCOc1ccccc1NC(=O)CSc1nccn1-c1cccc(C)c1
inactive: Potency [1] | Potency [4] | Potency [5] | Potency [6] | Potency [3]

CCc1cccc(CC)c1N1C(=O)C2=C(SCCCS2)C1=O
inactive: Potency [1] | Potency [5] | Potency [6]
active: Potency [4] 112 µM

COc1ccc(NC(=O)/C(C#N)=C\c2ccc(OCc3ccc(C(=O)O)cc3)c(OC)c2)cc1
inactive: Potency [4] | Potency [5] | Potency [6] | Potency [3]
active: Potency [1] 67.5 µM

COc1ccc(-c2nc(N/N=C(\C)c3ccc(O)cc3)c3ccccc3n2)cc1
inactive: Potency [1] | activation [4] -0.683% [at 17.1 µM, percent relative to cAMP agonist control] | Potency [5] | activity change, negative = inhibition [6] 8.99% [at 30.8 µM] | activation [3] 22.7% [at 30.8 µM]

CCOC(=O)C1=C(C)N=c2s/c(=C/c3ccc(OCC(=O)O)c(OC)c3)c(=O)n2C1c1ccc(Cl)cc1 (stereo not drawn)
inactive: Potency [1] | Potency [4] | Potency [5] | Potency [6] | Potency [3]

O=C(N=c1ccn(-c2nc3ccccc3nc2NS(=O)(=O)c2ccccc2)cc1)c1ccccc1Cl
active: Potency [4] 89.1 µM | Potency [5] 75.7 µM | Potency [3] 79.4 µM
inactive: Potency [1] | Potency [6]

Cc1ccc(N=Cc2sc(O)c3ccccc23)c(C)c1
inactive: Potency [1] | activation [4] -3.2% [at 17.1 µM, percent relative to cAMP agonist control] | Potency [5] | activity change, negative = inhibition [6] -0.317% [at 30.8 µM] | activation [3] 10.3% [at 30.8 µM]

Cc1ccc2c(c1C)OC(=O)CC2c1ccccc1 (stereo not drawn)
inactive: Potency [1] | Potency [4] | Potency [5] | Potency [6] | Potency [3]

Cc1cccn2c(=O)c(/C=C(\C#N)c3nc4ccccc4n3C)c(Oc3ccc(Br)cc3)nc12
active: Potency [3] 39.8 µM
inactive: Potency [1] | Potency [4] | Potency [5] | Potency [6]

O=C(Cn1c(=O)n(-c2ccccc2)c(=O)c2c3c(sc21)CCC3)c1ccc(Br)cc1
inactive: Potency [1] | Potency [4] | Potency [5] | Potency [6] | Potency [3]

COC(=O)c1c(SC)nc2ccccc2c1OCc1ccc(C)cc1C
inactive: Potency [1] | Potency [4] | Potency [5] | Potency [6] | Potency [3]

N=C1/C(=C/c2coc3ccccc3c2=O)C(=O)N=C2SC(c3ccco3)=NN12
inactive: Potency [1] | Potency [4] | Potency [5] | Potency [6]
active: Potency [3] 39.8 µM

CCCCCn1nc(-c2ccccc2)c2nc3ccccc3nc21
inactive: Potency [1] | activation [4] 2.69% [at 17.1 µM, percent relative to cAMP agonist control] | Potency [5] | activity change, negative = inhibition [6] 19.6% [at 30.8 µM] | activation [3] 10.8% [at 30.8 µM]
